Data published in PubChem BioAssay (NCATS).
Results filed as inconclusive are left out. Values without a mark were called inactive. Calls of active or inactive are those of the source. The call rests on the fitted dose curve; in most records, active means well fitted curve in the direction sought with a large enough effect; inconclusive means small, poorly fitted or top-dose-only effect, or another doubt; inactive means no such curve, though single readings can be large; an effect the other way counts as inactive or inconclusive.

Test system: not listed separately
Experiment: qHTS of pediatric cancer cell lines to identify multiple opportunities for drug repurposing: Confirmatory screen for Rh30 cells (AID 1347126); further: nearly all actives have a fitted effect of over 55% in size; further: potency means the concentration at half of the fitted maximal effect; on activity change, negative = cytotoxic: on the % scale 0 is the no-effect control and ±100 the full control effect
Conditions: Rh30 rhabdomyosarcoma cell viability; series mostly up to 45.9 µM; activity change, negative = cytotoxic: at the top concentration
Outline: (§1)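 Cells (500-1,000/well) in growth media were settled 5 h at 37 degrees C, then given compounds for 48 h. Viability was read as CellTiter-Glo luminescence. Primary runs used MIPE at 11 points (0.78 nM-46 µM) and NPC at 8 points (0.59 nM-46 µM); follow-ups used 11 points.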

| SMILES | activity change, negative = cytotoxic | Potency |
| --- | --- | --- |
| CC(=O)N1CCN(c2ccc(OCc3nn(C)c(C)c3-c3cccc4c(CCCOc5cccc6ccccc56)c(C(=O)O)n(Cc5cccnc5)c34)cc2)CC1 | -25.2% |  |
| O=C(O)C[C@H](O)C[C@H](O)C=Cc1c(C2CC2)nc2ccccc2c1-c1ccc(F)cc1 |  | 2.33 µM (active) |
| O=C(C=Cc1ccc(CN(CCO)CCc2c[nH]c3ccccc23)cc1)NO |  | 0.414 µM (active) |
| O=C(O)c1ccc(Nc2ncc3c(n2)-c2ccc(Cl)cc2C(c2c(F)cccc2F)=NC3)cc1 | -68.7% |  |
| Cn1cc(-c2cnn3c(N)c(Br)c([C@H]4CCCNC4)nc23)cn1 |  | 3.69 µM (active) |

Test system: not listed separately
Experiment: qHTS of pediatric cancer cell lines to identify multiple opportunities for drug repurposing: Confirmatory screen for OHS-50 cells (AID 1347128);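 further: compound exposure lasted 48 h at 37 degrees C; nearly all actives have a fitted effect of over 55% in size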; further: potency means the concentration at half of the fitted maximal effect; on activity change, negative = cytotoxic: on the % scale 0 is the no-effect control and ±100 the full control effect
Conditions: OHS-50 osteosarcoma cells viability; series mostly up to 45.9 µM; activity change, negative = cytotoxic: at the top concentration
Outline: as §1

| SMILES | activity change, negative = cytotoxic | Potency |
| --- | --- | --- |
| CC(=O)N1CCN(c2ccc(OCc3nn(C)c(C)c3-c3cccc4c(CCCOc5cccc6ccccc56)c(C(=O)O)n(Cc5cccnc5)c34)cc2)CC1 | -10.2% |  |
| O=C(O)C[C@H](O)C[C@H](O)C=Cc1c(C2CC2)nc2ccccc2c1-c1ccc(F)cc1 |  | 10.4 µM (active) |
| O=C(O)c1ccc(Nc2ncc3c(n2)-c2ccc(Cl)cc2C(c2c(F)cccc2F)=NC3)cc1 | -33.1% |  |

Test system: not listed separately
Experiment: qHTS of pediatric cancer cell lines to identify multiple opportunities for drug repurposing: Confirmatory screen for SK-N-SH cells (AID 1347129);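 further: cells exposed to compound for 48 h before viability read; nearly all actives have a fitted effect of over 60% in size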; further: potency means the concentration at half of the fitted maximal effect;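 on activity change, negative = cytotoxic: plate controls were DMSO for no effect and bortezomib control for full effect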
Conditions: SK-N-SH neuroblastoma cell viability; series mostly up to 46.1 µM; activity change, negative = cytotoxic: at the top concentration
Outline: as §1

| SMILES | activity change, negative = cytotoxic | Potency |
| --- | --- | --- |
| CC(=O)N1CCN(c2ccc(OCc3nn(C)c(C)c3-c3cccc4c(CCCOc5cccc6ccccc56)c(C(=O)O)n(Cc5cccnc5)c34)cc2)CC1 | 9.7% |  |
| CCc1cnn2c(NCc3ccc[n+]([O-])c3)cc(N3CCCC[C@@H]3CCO)nc12 | 3% |  |
| N#Cc1c(C2CCNCC2)cc(-c2c(O)cccc2OCC2CC2)nc1N |  | 23.5 µM (active) |
| Cn1cc(-c2cnn3c(N)c(Br)c([C@H]4CCCNC4)nc23)cn1 |  | 18.7 µM (active) |

Biological target: Furin (Homo sapiens) (UniProt P09958)
Experiment: Furin counterscreen qHTS for Zika virus inhibitors (AID 1347149); further: nearly all actives have a fitted effect of over 70% in size; further: potency means the concentration at half of the fitted maximal effect;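 on activity change, negative = inhibition: purified recombinant full-length human furin enzyme at 5 nM; fluorescence gain from furin cutting a BOC-RVRR-AMC peptide substrate over 15 min; top concentration of the series differs between compounds; plate controls were no-inhibitor control for no effect and no-enzyme control for full effect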
Conditions: furin enzymatic counterscreen, fluorogenic substrate; series mostly up to 57.5 µM; activity change, negative = inhibition: at the top concentration
Outline: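 Fluorogenic cleavage of BOC-RVRR-AMC (2 microM final, Km ~15 µM) was monitored (ex 340, em 450 nm) at 37C after 15 min RT preincubation of 5 nM furin with compounds in HEPES pH 7.0 buffer with CaCl2 and Triton X-100. Percent inhibition was fitted to a 4-parameter Hill curve.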

Furin (Homo sapiens), sequence (P09958 whole entry, looked up): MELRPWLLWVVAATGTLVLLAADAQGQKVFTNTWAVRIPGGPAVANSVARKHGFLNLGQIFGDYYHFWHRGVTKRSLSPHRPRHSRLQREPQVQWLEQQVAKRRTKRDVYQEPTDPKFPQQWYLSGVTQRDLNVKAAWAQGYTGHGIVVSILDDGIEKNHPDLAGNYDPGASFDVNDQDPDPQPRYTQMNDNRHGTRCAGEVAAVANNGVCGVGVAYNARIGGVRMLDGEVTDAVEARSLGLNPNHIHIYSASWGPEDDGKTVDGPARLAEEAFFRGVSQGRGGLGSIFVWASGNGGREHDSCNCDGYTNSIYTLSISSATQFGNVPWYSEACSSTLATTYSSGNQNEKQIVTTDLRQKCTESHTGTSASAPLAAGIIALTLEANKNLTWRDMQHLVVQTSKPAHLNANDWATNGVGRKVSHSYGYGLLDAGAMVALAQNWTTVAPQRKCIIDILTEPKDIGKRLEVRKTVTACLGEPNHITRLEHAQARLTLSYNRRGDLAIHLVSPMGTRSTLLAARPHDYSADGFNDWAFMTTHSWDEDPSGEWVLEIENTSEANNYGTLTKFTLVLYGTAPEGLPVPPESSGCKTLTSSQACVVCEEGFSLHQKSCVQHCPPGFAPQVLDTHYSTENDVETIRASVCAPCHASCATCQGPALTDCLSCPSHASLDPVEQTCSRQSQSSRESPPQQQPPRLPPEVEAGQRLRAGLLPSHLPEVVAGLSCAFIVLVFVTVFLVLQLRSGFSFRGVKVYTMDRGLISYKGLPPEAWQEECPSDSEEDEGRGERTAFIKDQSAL

| SMILES | Potency | activity change, negative = inhibition |
| --- | --- | --- |
| C[C@H]1COc2c(N3CCN(C)CC3)c(F)cc3c(=O)c(C(=O)O)cn1c23 | 24.1 µM (active) |  |
| COc1ccc(S(=O)(=O)Nc2cc(-c3c(O)ccc4ccccc34)c(O)c3ccccc23)cc1 |  | -2.62% |
| c1cc(N[C@@H]2CCNC2)nc(-c2cnc3ccc(-c4cn[nH]c4)cn23)c1 | 24.1 µM (active) |  |

Test system: Zika virus NS2B-NS3 protease (linked construct)
Experiment: Confirmatory screen NINDS AMC qHTS for Zika virus inhibitors (AID 1347152); further: nearly all actives have a fitted effect of over 70% in size; further: potency means the concentration at half of the fitted maximal effect;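 on activity change, negative = inhibition: AMC fluorescence gain from cleaved Bz-Nle-KRR-AMC substrate over 15 min; top concentration of the series differs between compounds; 0% = no-inhibitor control and -100% = no-enzyme control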
Conditions: Purified linked NS2B-NS3, AMC substrate fluorescence; series mostly up to 56.6 µM; activity change, negative = inhibition: at the top concentration
Outline: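 Purified NS2B-NS3 protease with NS2B hydrophilic domain linked to NS3 protease domain by flexible linker, 1 nM final in 10 mM Tris-HCl pH 8.0, 0.01% Tween 20. Compounds preincubated 15 min, room temperature; Bz-Nle-KRR-AMC 10 microM (Km 18.3 µM); 15-min fluorescence change, 4-parameter Hill fit.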

| SMILES | activity change, negative = inhibition | Potency |
| --- | --- | --- |
| C[C@@H](NCc1cc2ccccc2[nH]1)c1cccc2ccccc12 | -13.9% |  |
| C[C@H]1COc2c(N3CCN(C)CC3)c(F)cc3c(=O)c(C(=O)O)cn1c23 |  | 24.1 µM (active) |
| CC(C)c1cc(C(C)C)c(CC(=O)NS(=O)(=O)Oc2c(C(C)C)cccc2C(C)C)c(C(C)C)c1 |  | 7.84 µM (active) |
| COc1ccc(S(=O)(=O)Nc2cc(-c3c(O)ccc4ccccc34)c(O)c3ccccc23)cc1 |  | 19.2 µM (active) |
| c1cc(N[C@@H]2CCNC2)nc(-c2cnc3ccc(-c4cn[nH]c4)cn23)c1 |  | 24.1 µM (active) |
| CCCCCCCCc1ccc(CCC(N)(CO)CO)cc1 | 3.47% |  |

Test system: Zika virus NS2B-NS3 protease (unlinked complex)
Experiment: Confirmatory screen GU AMC qHTS for Zika virus inhibitors (AID 1347153); further: nearly all actives have a fitted effect of over 70% in size; further: potency means the concentration at half of the fitted maximal effect;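 on activity, negative = inhibition: percent inhibition with 0% = no inhibitor control and 100% = no enzyme control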
Conditions: Recombinant NS2B-NS3 protease, AMC substrate fluorescence; series mostly up to 57.1 µM; activity, negative = inhibition: at the top concentration
Text: Assay Submitters (PI): Avindra Nath, Ph.D., National Institute of Neurological Disorders and Stroke (NINDS), Bethesda, MD Radhakrishnan Padmanabhan, Ph.D., Georgetown University (GU), Washington D.C. Zika Virus causes congenital defects, including microcephaly and is associated with Guillain-Barre syndrome, eningoencephalitis and myelitis in infected adult. […] Using a target-based approach, we hope to establish a screening paradigm to uncover novel, cell-active NS2B-NS3 protease (Zika Virus) specific inhibitors from NCATS' collection of small molecules using qHTS. […] Active compounds in the primary screen are re-acquired and re-screened to confirm NS2B-NS3 protease inhibition. Early Translation Branch (ETB) National Center for Advancing Translational Sciences (NCATS), Rockville, MD National Institute of Health (NIH), Bethesda, Maryland
Materials: Padmanabhan lab provided the NS2B hydrophilic domain and NS3 protease domain in a noncovalent complex used for the unlinked assay. Control compound aprotinin is obtained from Thermo Scientific (#78432; Waltham, Massachusetts). NS2B-NS3 AMC substrate (Bz-Nle-Lys-Arg-Arg-AMC; Nle-KRR-AMC) purchased from Bachem (#I-1995; Torrance, CA). Ac-VKTGKR-AMC purchased from Genscript or Bachem, Ac-FAAGKR-AMC purchased from Genscript, Ac-GLVKRR-AMC purchased from Genscript, Ac-LKKR-AMC purchased from Genscript. GU AMC unlinked NS2B-NS3 protease qHTS protocol: Briefly, 3 microL of Zika virus unlinked NS2B-NS3 protease (25 nM for linked final concentration), in assay buffer (10 mM Tris-HCl pH 8.0 with 0.01% Tween 20) was dispensed into a 1,536-well solid-bottom black plate (Greiner Bio One, Monroe, NC). Twenty-three nL of compounds (final concentration range 7.28 nM to 114 microM) or control Aprotinin (final concentration range 3.47 nM to 114 microM) were transferred via Wako Pin-tool (Wako Automation, Richmond, VA). Samples were incubated (room temperature, protected from light) for 15 minutes followed by a 1 microL AMC substrate addition of (final concentration of 10 microM; Km = 18.3 µM). Plates were then read immediately on a ViewLux High-throughput CCD imager (PerkinElmer, Waltham, MA) equipped with standard UV fluorescence optics (340(30) nm excitation, 450(20) nm emission) then incubated (room temperature, protected from light) for 15 minutes (~20% conversion). The change in fluorescence intensity over the 15-minute reaction period was normalized against no-inhibitor and no-enzyme controls and the resulting percent inhibition data were fitted to a 4-parameter Hill equation. Aprotinin was used as the intraplate control.

| SMILES | activity, negative = inhibition | Potency |
| --- | --- | --- |
| C[C@@H](NCc1cc2ccccc2[nH]1)c1cccc2ccccc12 | 0.642% |  |
| CC(C)c1cc(C(C)C)c(CC(=O)NS(=O)(=O)Oc2c(C(C)C)cccc2C(C)C)c(C(C)C)c1 |  | 11.1 µM (active) |
| COc1ccc(S(=O)(=O)Nc2cc(-c3c(O)ccc4ccccc34)c(O)c3ccccc23)cc1 |  | 24.1 µM (active) |
| Cc1ccc(-n2[nH]c(C)c(N=Nc3cccc(-c4cccc(C(=O)O)c4)c3O)c2=O)cc1C |  | 15.2 µM (active) |
| CCCCCCCCc1ccc(CCC(N)(CO)CO)cc1 | 1.89% |  |

Test system: Zika virus NS2B-NS3 protease
Experiment: Primary screen GU AMC qHTS for Zika virus inhibitors (AID 1347154);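 further: 0% = no-inhibitor control and -100% = no-enzyme control; nearly all actives have a fitted effect of over 70% in size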
Conditions: Zika NS2B-NS3 unlinked protease, AMC fluorogenic substrate; series mostly up to 54.1 µM; activity change, negative = inhibition: at the top concentration
Outline: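 Unlinked Zika NS2B hydrophilic domain/NS3 protease domain noncovalent complex (25 nM final) in 10 mM Tris-HCl pH 8.0, 0.01% Tween 20, with AMC peptide substrate. Fluorescence (ex 340, em 450 nm) change over 15 min, room temperature; percent inhibition fitted to 4-parameter Hill equation.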

| SMILES | activity change, negative = inhibition |
| --- | --- |
| Cn1cc(C2=C(c3c4n(c5ccccc35)CCC(CN)C4)C(=O)NC2=O)c2ccccc21 (centres undefined) | 6.99% |
| c1cc(CN2CCCNCCNCCCNCC2)ccc1CN1CCCNCCNCCCNCC1 | 3.64% |
| C=CC1=C(C(=O)O)N2C(=O)[C@@H](NC(=O)C(=NO)c3csc(N)n3)[C@H]2SC1 | 3.22% |
